Measured values reported in PMC5540273 (PLoS ONE, 2017).

system: SLK; conditions: concentration: 1 μM, replicates: in singlicate; n = 1
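Note: KINOMEscan kinase panel screen.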

Structure (SMILES) | %Inh
Cc1cccc(Nc2nc(N[C@H]3CCNC3)ncc2C(N)=O)c1.Cl [GSK2197149] | 30%
O=C(Nc1ccccc1F)NC1CCN(c2ccnc(Nc3ccc(F)cc3)n2)CC1 [GSK1379800] | 0%
CN(C)S(=O)(=O)c1cc(-c2ccc3nccc(-c4cccc(S(N)(=O)=O)c4)c3c2)cnc1N [GSK1669921] | 2%
COc1ccc(CNC(=O)NC2CCN(c3ccnc(Nc4ccc(F)cc4)n3)CC2)cc1 [GSK1379788] | 7%
Cl.Cl.NCC(C(=O)Nc1cc(Br)c(-c2ccnc3[nH]ccc23)s1)c1ccccc1 (stereo not shown) [GSK1269851] | 14%
COC(=O)Nc1nc2ccc(Oc3ccc(NC(=O)Nc4cc(C(F)(F)F)ccc4F)cc3)cc2n1C.Cl [GW692089] | 49%
Nc1ncc(-c2cccnc2)c2scc(-c3ccc4c(c3)CCN4C(=O)Cc3ccccc3)c12 [GSK683281] | 33%
Cc1ccc(C(=O)Nc2ccc(Nc3ccnc4cc(-c5nccs5)ccc34)cc2O)cc1.Cl [GW494702] | 30%
Cn1cc(-c2[nH]c3cc(NC(=O)[C@H](N)C4CCCCC4)cc4c3c2C=NNC4=O)cn1 | 14%
CCc1ccc(-c2ccc3c(c2)-c2c(cnn2C)S(=O)(=O)N3C)cc1 | 0%
Nc1ncc(-c2ccc3nccc(-c4ccncc4)c3c2)cc1S(=O)(=O)N1CCOCC1 [GSK1627798] | 36%
O=C(Nc1n[nH]c2nc(-c3ccc(O)cc3)ccc12)C1CC1 [SB-710363] | 61%
O=C(O)C(F)(F)F.O=C(O)C(F)(F)F.O=c1[nH]ccc2nc(N[C@@H]3CCCNC3)nc(Nc3ccc(S(=O)(=O)N4CCOCC4)cc3)c12 [GSK2177277] | 98.4%
COc1cccc(NC(=O)NC2CCN(c3ccnc(Nc4cc(OC)c(OC)c(OC)c4)n3)C2)c1 (stereo not shown) [GSK1379763] | 42%
CCS(=O)(=O)c1ccc(OC)c(Nc2nccc(-c3c(-c4cccc(NC(=O)c5c(F)cccc5F)c4)nn4ncccc34)n2)c1 [GSK326180] | 54%
COC(=O)Nc1nc2cc(Oc3ccc(NC(=O)Nc4cc(C(F)(F)F)ccc4F)cn3)ccc2[nH]1.Cl.Cl [GW681170] | 36%
COc1cc(Nc2nccc(N3CCC(NC(=O)Nc4cccc(C(C)=O)c4)C3)n2)cc(OC)c1OC (stereo not shown) [GSK1379753] | 30%
COc1cc(Nc2nccc(-c3c(-c4cccc(NC(=O)c5c(F)cccc5F)c4)nn4ccccc34)n2)cc(OC)c1OC [GSK323521] | 25%
Cl.Cl.NCC(NC(=O)c1cc(-c2ccccc2)c(-c2ccnc3[nH]ccc23)s1)c1ccccc1 (stereo not shown) [GSK1321561] | 31%

Structure (SMILES) | %Inh
Cl.c1ccc(-c2ccc3c(Nc4ccc5[nH]ncc5c4)ccnc3c2)nc1 [GW440137] | 31%
CCn1c(-c2nonc2N)nc2c(C#CC(C)(C)O)ncc(OCCCCN)c21.O=C(O)C(F)(F)F.O=C(O)C(F)(F)F [GSK507274] | 1%
CN1CCN(CCCNc2nccc(-c3c(-c4ccc(F)cc4)nn4cc(C(F)(F)F)ccc34)n2)CC1 [GW621581] | 42%
Cl.Cl.NCC(NCc1ccc(-c2ccnc3[nH]ccc23)s1)c1ccccc1 (stereo not shown) [GSK1321565] | 74%
COc1cc(Nc2ncc3c(C)nc(-c4cc5ccccc5[nH]4)n3n2)cc(OC)c1OC [GW869516] | 63%
Nc1ncnc2c1nc(-c1ccccc1)n2-c1ccccc1 [SKF-97293] | 0%
O=C(Nc1cccc(-c2nn3ccccc3c2-c2ccnc(Nc3cccc(C(F)(F)F)c3)n2)c1)c1c(F)cccc1F [GSK292658] | 54%
CCCCc1nn2ncccc2c1-c1ccnc(Nc2ccc(N3CCN(C)CC3)cc2)n1 [GW684941] | 69%
Fc1ccc(-c2ncn(C3CCNCC3)c2-c2ccnc(Oc3ccc(-c4ccccc4)cc3)n2)cc1 [SB-245391] | 0%
FC(F)(F)c1ccc(/C=C/c2cncnc2Nc2ccc3[nH]c(Cc4ccccc4)nc3c2)cc1 [GW709199] | 5%
CC(=O)N1CCN(c2ccc(Nc3nccc(-c4sc(C(C)C)nc4-c4cccc(NS(=O)(=O)c5cccc(Cl)c5)c4)n3)cn2)CC1 [GSK1660437] | 72%
CC(=O)Nc1nc2cnc(Nc3cc(NC(=O)c4cccc(C5(C#N)CC5)c4Cl)ccc3C)nc2s1 | 23%
NCCCC(NC(=O)c1cc(Br)c(-c2ccnc3[nH]ccc23)s1)c1ccccc1.O=C(O)C(F)(F)F.O=C(O)C(F)(F)F (stereo not shown) [GSK1287544] | 14%
CN(C)Cc1ccc(-c2ccc3c(Nc4ccc(Oc5ccccn5)cc4)ccnc3c2)o1 [GW567148] | 31%
Cn1cc(-c2ccc3c(c2)CCN3C(=O)Cc2cccc(Cl)c2)c2c(N)ncnc21 [GSK2606590] | 67%
O=c1[nH]cc(-c2ccc(N3CCOCC3)cc2)c2sc(-c3cn[nH]c3)cc12 [GSK2276055] | 0%
CN1CCN(Cc2cccc(-c3ccc4c(Nc5ccc(Oc6ccccc6)cc5)ccnc4c3)c2)CC1 [GW578342] | 0%
COc1cccc(-c2ccc3c(NC(=O)C4CC4)n[nH]c3n2)c1 [SB-710903] | 30%
